Compounds with a hit are over-represented: about 12% of the library has one in this group of screens.
JMJD2A Tudor – JMJD2A Tudor domain (human) inhibition; O75164; AlphaScreen JMJD2A-Tudor / H3K4me3 peptide binding; Potency, µM (top dose mostly 114 µM), hits mostly inhibitors; hit rate 4.4% among 390,000; note: nearly all actives have a fitted effect of over 50% in size
G9a block – G9a (human) methyltransferase inhibition; G9a H3K9 monomethylation, AlphaScreen, 2 h; AID 504332; hit rate 8.8% among 350,000; Potency, µM (series often up to 102 µM), hits mostly inhibitors; Q96KQ7; note: nearly all actives have a fitted effect of over 75% in size
Target sequence (Q96KQ7 913-1193 limits assumed): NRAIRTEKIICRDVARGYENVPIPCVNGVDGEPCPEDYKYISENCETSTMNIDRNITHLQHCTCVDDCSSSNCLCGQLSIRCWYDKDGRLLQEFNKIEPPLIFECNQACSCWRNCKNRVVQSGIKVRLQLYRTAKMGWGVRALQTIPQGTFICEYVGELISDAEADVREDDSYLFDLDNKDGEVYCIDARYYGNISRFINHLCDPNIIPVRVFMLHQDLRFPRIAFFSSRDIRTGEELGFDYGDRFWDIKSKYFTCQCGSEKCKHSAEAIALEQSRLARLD
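Quantitative HTS format: methyltransferase activity on a biotin-tagged H3K9 peptide is measured by AlphaScreen, using a rabbit anti-monomethyl-H3K9 antibody with streptavidin donor and anti-IgG acceptor beads. Final levels are 20 nM enzyme, 500 nM peptide, 20 uM SAM; 2 h RT.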
HP1b chromo inh – blocks HP1-beta chromodomain binding to methylated histone tails; P83916; AlphaScreen HP1-beta / biotin-H3K9me3 peptide binding; Potency, µM (top dose mostly 114 µM), actives largely listed as inhibitors; hit rate 0.56% among 390,000; AID 540317; note: nearly all actives have a fitted effect of over 70% in size
Target sequence (P83916 whole entry, looked up): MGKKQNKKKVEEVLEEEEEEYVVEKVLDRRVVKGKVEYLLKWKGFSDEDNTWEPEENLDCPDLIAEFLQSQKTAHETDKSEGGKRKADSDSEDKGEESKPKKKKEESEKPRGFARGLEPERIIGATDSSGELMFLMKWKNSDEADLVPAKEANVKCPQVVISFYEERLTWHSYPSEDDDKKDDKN
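Compound inhibition of the preformed complex between 50 nM HP1-beta and 50 nM biotinylated H3K9me3 peptide was read by AlphaScreen. Buffer was PBS pH 7.4 with 0.01% Tween-20. Incubations ran 30 min at room temperature, with 10 ug/mL donor/acceptor beads.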
BAZ2B block – inhibitors of human BAZ2B bromodomain; Potency, µM (highest dose often 114 µM), actives largely listed as inhibitors; Q9UIF8; hit rate 4.4% among 360,000; AlphaScreen BAZ2B-H3K14Ac peptide displacement; note: nearly all actives have a fitted effect of over 60% in size
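Compounds, titrated to a top concentration of 110 uM, were incubated 30 min at room temperature with preformed BAZ2B/acetyl-K14 H3 peptide complex (50 nM each). Proximity signal was measured by AlphaScreen after 20 min with beads.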
Sfp inh – inhibitors of Bacillus subtilis Sfp phosphopantetheinyl transferase. Biochemical Sfp PPTase activity, qHTS. hit rate 3.5% among 310,000. Q9F4F7. AID 1490. Potency, µM, most hits filed as inhibitors;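 note: the enzyme is Sfp with the accession as filed and its product quenches rhodamine fluorescence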
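Reaction rates are the 30-min fluorescence difference (ex 525, em 598 nm) in wells containing 15 nM Sfp, 5 uM rhodamine-CoA and 12.5 uM BHQ-2-YbbR at pH 7.6 with 10 mM MgCl2.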
PLK1 PBD inh – inhibitors of human PLK1 polo-box domain binding; P53350; Plk1 PBD binding of FITC phosphopeptide, fluorescence polarization; Potency, µM, most hits filed as inhibitors; hit rate 2.8% among 360,000; AID 720504; note: series mostly up to about 57 µM; nearly all actives have a fitted effect of over 65% in size
A number is an active result; i = inactive; ? = inconclusive; nt = not tested or not shown; [ ] = dose if it differs, or a comment. Calls come from the whole dose curve; as a rule, active = well fitted curve in the direction sought with a large enough effect; inconclusive = small, poorly fitted or top-dose-only effect, or another doubt; inactive = no such curve, though single readings can be large; an effect the other way counts as inactive or inconclusive.

SMILES	JMJD2A Tudor	G9a block	HP1b chromo inh	BAZ2B block	Sfp inh	PLK1 PBD inh
O=C(O)C/C(=C\c1ccc(N2CCOCC2)c([N+](=O)[O-])c1)c1nc2ccccc2s1	i[11.4 µM]	?	i	50µM	i	?
CCOC(=O)C1=C(C)N=c2s/c(=C\c3ccc(OCC(=O)O)cc3)c(=O)n2C1c1ccccc1 (stereo not given)	i	i[12.7 µM]	i	?	i	?
CCOc1ccccc1Nc1ccnc2cc(Cl)ccc12	i	i	i	i	i	i
Cc1ccccc1NC(=O)Cc1nc(COC(=O)CSc2ccc(F)cc2)cs1	nt	nt	nt	nt	nt	i
Cc1noc(C)c1CSCC(=O)NCCN1C(=O)S/C(=C\c2ccccc2F)C1=O	i	i[0.501 µM]	i	i	nt	i
Cc1ccccc1/C=N/Nc1nc2ccccc2[nH]1	i	i	i	i	?	i
Cc1cccnc1Nc1nc(-c2ccc(O)c(O)c2)cs1	44.7µM	11.2µM	?	39.8µM	50.1µM	?
CCNC(=O)c1c(NC(=O)Cc2coc3ccc(CC)cc23)sc2c1CCCC2	i	i	i	i	nt	nt
CCc1nnc(NC(=O)CCc2ccccc2OC)s1	i	?	i	i	i	i
CN(CC(=O)Nc1cccc(F)c1)C(=O)c1ccc2c(c1)OCCO2	i	10µM	i	i	nt	i
CCN(CC)c1ncnc2c1ncn2[C@H]1CN(Cc2ccc(OC)cc2)C[C@@H](CO)O1	nt	nt	nt	nt	nt	i
COc1cccc(/C=N/n2c(N)c(S(=O)(=O)c3cccs3)c3nc4ccccc4nc32)c1	i	i[0.0925 µM]	i	i	i	i
Cc1nc2scc(-c3ccco3)c2c(=O)n1/N=C/N(C)C	i	i[12.7 µM]	i	i	12.6µM	i
CCCc1nnc(NC(=O)Cn2c(=O)oc3cc(Br)ccc32)s1	i	28.2µM	i	i	?	i
C=CCOc1cccc(C2/C(=C(/O)c3ccc(C)cc3)C(=O)C(=O)N2CCN2CCOCC2)c1 (stereo not given)	i	?	i	i	i	i
CS(=O)(=O)N(Cc1ccccc1)c1ccc(C(=O)N2CCN(c3cccc(Cl)c3)CC2)cc1	i	i	i	i	i	i
CCC1CCc2c(sc(NC(=O)CSc3nc(-c4ccco4)cc(C(F)(F)F)n3)c2C#N)C1 (stereo not given)	i	i	i	i	i	24µM
O=C(/C=C/c1cc[n+](CC(=O)c2ccc3cccc4c3c2CC4)cc1)c1ccc2cccc3c2c1CC3	i[11.4 µM]	39.8µM	i	?	35.5µM	18.9µM
CSCCC(NC=O)C(=O)NC(C)C(=O)O (stereo not given)	i	nt	i	nt	nt	i
Cc1ccc(C)c(N2CCN(C(=O)CN3C(=O)COc4ccc(S(=O)(=O)N5CCC(C)CC5)cc43)CC2)c1	i	i	i	i	nt	nt
Cc1ccc(F)cc1N=Cc1c(O)c2ccccc2oc1=O	i	79µM	i	i	i	i
Cc1cc([N+](=O)[O-])ccc1NCc1ccccc1	i	nt	i	i	i	i
CN(C)CC(C)(C)CNC(=O)C1CCN(Cc2ccccc2O)CC1	6.3µM	10µM	?	56µM	i	i
C=C1C(=O)O[C@@H]2C3OC3(C)CC/C=C(\C)CC[C@@H]12 (stereo not given in full)	nt	nt	nt	nt	i	nt
C=CCOc1c(Cl)cc(CNCCCN2CCOCC2)cc1OC	?	?	i	i	i	21µM
SMILES	JMJD2A Tudor	G9a block	HP1b chromo inh	BAZ2B block	Sfp inh	PLK1 PBD inh
COc1ccc(C2c3c(nc(CCc4ccccc4)[nH]c3=O)Oc3ccc4ccccc4c32)cc1OC (stereo not given)	i	nt	nt	nt	nt	nt
CCN(CCNC(=O)CN(C)S(=O)(=O)c1cccc2nsnc12)c1ccccc1	?	40µM	i	?	i	i
CC(=O)c1cc(NC(=O)c2cccc(C(F)(F)F)c2)c(=O)oc1C	i[11.4 µM]	25µM	i	i	14µM	24µM
O=C(CCCn1nnc2ccccc2c1=O)N[C@H](C(=O)O)c1ccccc1	i	i	i	i	i	i
Cc1ccc(NC(=O)CNc2cc(S(=O)(=O)N3CCOCC3)ccc2NCC2CCCO2)cc1F (stereo not given)	?	44.7µM	i	?	i	i
CCCCNCCCOc1ccc(C)cc1Br	20µM	50µM	?	56µM	i	i
COc1ccc(CNc2ccc3c(c2)CCC3)cc1Br	i	35µM	i	i	i	i
CCOC(=O)NCCOc1ccc(Oc2ccccc2)cc1	nt	nt	nt	nt	i	nt
O=C(CNCc1cccs1)Nc1ccc(N2CCCCCC2)cc1	22µM	8.9µM	25µM	22µM	i	i
Cc1cc(Br)ccc1NC(=O)c1c(C)oc2ncnc(N3CCCCC3)c12	i	i	i	i	nt	nt
Cc1cccc(Cl)c1OCCN1CCCC1	4µM	40µM	i	?	i	i
NC(=O)CC(NC(=O)Cc1ccc(Cl)cc1)c1ccc(NCCN2CCOCC2)c([N+](=O)[O-])c1 (stereo not given)	i	?	i	i	i	i
O=C(CSc1nnc(-c2ccc(OC(F)F)cc2)o1)NC(=O)NCc1ccco1	?	?	i	50.1µM	i	i
COc1cccc(OCCOc2ccc(/C=C3/SC(=S)NC3=O)cc2)c1	56µM	7.9µM	?	45µM	50µM	9.5µM
NC(=O)c1sc2nc3c(c(-c4ccco4)c2c1N)CCC3	79µM	?	i	?	10µM	?
CCC(C)c1ccc(OCC(=O)Nc2ccc(CN3CCOCC3)cc2)cc1 (stereo not given)	i	i	i	?	i	i
O=C(CSc1cn(CC(=O)N2CCCC2)c2ccccc12)Nc1ccccc1C(F)(F)F	i	i	i	i	nt	nt
CCOC(=O)c1c(C)n(C)c2ccc(O)c(CN3CCC(C)CC3)c12	i	?	i	i	i	i
CCC(=O)Nc1nnc(-c2cccs2)s1	i	i	i	i	i	i
COc1ccc(S(=O)(=O)Nc2c(C(=O)O)[nH]c3ccc(OC)cc23)cc1	20µM	7.9µM	i	?	i	?
CCn1c(SCC(=O)N/N=C/C(C)=C/c2ccco2)nnc1-c1ccccc1	?	i	i	?	i	i
CCOc1cc(S(=O)(=O)N(CC)CC)ccc1F	i	i	i	?	i	i
COc1ccc(-n2c(SCc3ccc([N+](=O)[O-])cc3)nnc2-c2ccccc2)cc1	?	?	i	?	i	i
CC(C)(C)c1ccc(S(=O)(=O)c2cnc(SCC(=O)Nc3ccc(F)c(Cl)c3)[nH]c2=O)cc1	?	i	i	i	nt	nt
FC(F)C(F)(F)Oc1cccc(Nc2nccn3c(-c4cccc5cccnc45)cnc23)c1	nt	nt	nt	nt	nt	i
SMILES	JMJD2A Tudor	G9a block	HP1b chromo inh	BAZ2B block	Sfp inh	PLK1 PBD inh
Cc1cc(C)cc(C(N)=Nc2cccc(C#N)c2)c1	i	i[2.33 µM]	i	i	i	i
COc1ccc(Cl)cc1N1C(=O)CN(Cc2cc(OC)c(OC)c(OC)c2)C1=S	?	35µM	?	i	50µM	7.5µM
COc1cccc(CN2C(=O)c3ccccc3S2(=O)=O)c1	i	i	i	i	i	i
CC1(C)O[C@@H]2[C@H](O1)[C@@H](COS(=O)(=O)O)O[C@H]2n1cc(Br)c(=O)[nH]c1=O	i	nt	i	nt	nt	i
CNC(=O)NC(=O)CSc1nc(-c2cccs2)c(C#N)c(=O)[nH]1	i	i	i	i	i	i
S=C(NNc1cccc(Cl)c1)NC1CCCCC1	8.91µM	28.2µM	?	35.5µM	i	i
COC(=O)c1scc(C)c1NC(=O)/C=C/C(=O)O	i	1.8µM	i	i	13µM	i
O=C(CNCc1ccccc1Cl)NCc1ccco1	i	i	22µM	20µM	?	i

Assay outcomes (PubChem)
